Compound activity deposited in PubChem by National Center for Advancing Translational Sciences (NCATS).
This is a sample that favours compounds with a hit; in the whole collection about 2.7% have one here.
A549 viability: Nrf2 qHTS screen for inhibitors: counterscreen for cytotoxicity | A549 ARE-Fluc cells, CellTiter-Fluor viability, 18-24 h | Potency, µM (titrated, usually from 46 µM), actives largely listed as inhibitors | actives 0.16% (n = 390,000) | AID 504648, 2011
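Cytotoxicity counterscreen: CellTiter-Fluor fluorescence was measured in A549 ARE_Fluc cells after 18-24 h of compound exposure in a concentration series. The subsequent BugLite luminescent read reports ARE-luciferase activity.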
Nrf2 ARE act: qHTS of Nrf2 Activators; AID 624171, 2012; Potency, µM (doses to about 46.1 µM), most hits filed as activators; actives 0.31% (n = 410,000); AREc32 ARE-luciferase reporter (MCF7-derived line), luminescence, 24 h; also: nearly all actives have a fitted effect of over 65% in size
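AREc32 cells carrying an ARE-driven firefly luciferase reporter were seeded at 1000 cells/well in OPTI-MEM with 5% FBS, then exposed to compound for 24 hr at 37 deg C. Luminescence was read with Steady-Glo after 30 min at RT.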
ERG Ets-DNA blk: qHTS for Small Molecule Inhibitors of the ERG Ets/DNA interaction; Transcriptional regulator ERG (Homo sapiens), P11308; fluorescence polarization, His-ERG Ets domain / labelled DNA; Potency, µM (top dose mostly 76.9 µM), actives largely listed as inhibitors; actives 0.028% (n = 370,000); AID 624246, 2012; active = well fitted inhibition curve with a large enough effect in the polarisation, with a control signal flat; inconclusive = small, poorly fitted or top-dose-only effect, or effect the other way, or a change in a side signal; inactive = no such curve, though single readings can be large or run the other way; the % refers to the polarisation;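 also: polarization taken with two DNA probes labelled with fluorescein and Texas red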
Target sequence (P11308 whole entry, looked up, the tested form may be a part): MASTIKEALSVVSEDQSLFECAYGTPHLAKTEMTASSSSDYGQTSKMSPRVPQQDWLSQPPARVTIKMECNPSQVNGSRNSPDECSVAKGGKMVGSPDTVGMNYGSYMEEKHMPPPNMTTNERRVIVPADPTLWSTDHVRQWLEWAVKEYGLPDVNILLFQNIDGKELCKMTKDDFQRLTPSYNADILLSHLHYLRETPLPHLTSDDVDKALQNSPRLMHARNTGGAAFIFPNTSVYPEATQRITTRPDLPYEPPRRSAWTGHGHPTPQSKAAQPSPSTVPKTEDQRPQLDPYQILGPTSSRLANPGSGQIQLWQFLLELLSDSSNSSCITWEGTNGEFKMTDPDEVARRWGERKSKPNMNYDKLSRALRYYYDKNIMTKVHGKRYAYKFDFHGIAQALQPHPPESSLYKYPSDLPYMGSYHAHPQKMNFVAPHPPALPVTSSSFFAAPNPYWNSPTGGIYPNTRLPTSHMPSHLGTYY
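His-tagged ERG Ets domain (1 uM in the protein solution; 300mM KCl, 50mM Tris-HCl, 1mM EDTA, 1mM DTT, pH 7.5) received compound, then a probe mix of 5 nM fluorescein-DNA and 100nM Texas-615-DNA. Fluorescence polarization was read for both dyes.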
LDHA block: qHTS assay for inhibitors of human lactate dehydrogenase; actives 0.15% (n = 480,000); L-lactate dehydrogenase A chain (Homo sapiens), P00338; AID 1347041, 2019; purified LDHA, NADH/diaphorase-resazurin fluorescence; active compounds read low; activity change, % (values are at about 110 or 230 µM); in the data active = activity change below about -30%; inconclusive = mostly about -25% to -30%
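Resorufin fluorescence (ex540/em590), read at 0 and 20 min after diaphorase/resazurin addition, reports the NADH left after a 5 min room-temperature reaction of 2 nM human LDH5 with 0.06 mM NADH and 0.2 mM pyruvate.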
Nrf2 inh: Nrf2 qHTS screen for inhibitors; A549 ARE-Fluc reporter, luciferase luminescence, 18-24 h; Potency, µM (highest dose often 46 µM), actives largely listed as inhibitors; actives 2.1% (n = 360,000); AID 504444, 2011; also: nearly all actives have a fitted effect of over 60% in size
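Nrf2 activity is the BugLite luminescence, read 15 min after reagent at room temperature, following CellTiter-Fluor cytotoxicity readout (30 min, 37C). Compound titrations were applied for 18-24 h to 5000 A549 ARE_Fluc cells/well in 5% FBS OPTI-MEM.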
ALOX12 inh: Primary qHTS assay for inhibitors of human arachidonate 12S-lipoxygenase (ALOX12): Round 2 | Polyunsaturated fatty acid lipoxygenase ALOX12 (Homo sapiens), P18054 | purified 12hLO, xylenol orange hydroperoxide absorbance | Potency, µM (highest dose often 108 µM), hits mostly inhibitors | actives 1.1% (n = 580,000)
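Purified human 12hLO at 150 nM in 25 mM Hepes, 0.01% Triton X-100, pH 7.0, preincubated 15 min at room temperature with compound. Reaction started with 40 uM arachidonic acid, 30 min at room temperature. Hydroperoxide measured by Fe-xylenol orange, 573/405 nm absorbance ratio.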
Hits are given with their value; – = inactive; ? = inconclusive; · = no result shown; ! = not confirmed by another sample. Unless noted, calls follow the shape of the dose curve; as a rule, active = well fitted curve in the direction sought with a large enough effect; inconclusive = small, poorly fitted or top-dose-only effect, or another doubt; inactive = no such curve, though single readings can be large; an effect the other way counts as inactive or inconclusive.

SMILES	A549 viability	Nrf2 ARE act	ERG Ets-DNA blk	LDHA block	Nrf2 inh	ALOX12 inh
CCc1ccc(C(=O)NC(=S)Nc2ccc3c(c2)OCCO3)cc1	–	–	–	–	?	14.1µM
COc1ccccc1N(Cc1ccccc1)S(=O)(=O)c1cccc(C(=O)Nc2ncccc2C)c1	–	–	–	–	–	–
O=C(CS(=O)(=O)Cc1ccccc1)Nc1nnc(C(F)(F)F)s1	–	–	–	–	?	–
S=c1nc(-c2ccccc2)oc2c1CCCC2	–	11.2µM	–	–	?	–
CCOc1ccc(C(=O)Nc2cnn(Cc3ccc(Cl)c(Cl)c3)c2)cc1	?	–	–	–	23µM	–
CCCCNc1nc2ccccc2nc1NS(=O)(=O)c1cc(Cl)ccc1Cl	·	·	·	–	·	?
O=[N+]([O-])c1ccc(-c2ccc(S(=O)(=O)NCCN3CCCC3)cc2)cc1	–	–	–	–	16µM	–
CCN1c2ccccc2NC2C1C(C(C)=O)C(=O)N2c1ccc(Cl)cc1 (stereo not given)	–	–	·	–	?	?
Cc1ccc(-c2ccc(CN3C(C)C(=O)N(Cc4cn(Cc5ccco5)nn4)CCS3(=O)=O)cc2)cc1 (stereo not given)	·	–	·	–	·	11µM
COc1ccc(/C=C2/CCCC(CN(C)C)C2=O)cc1 (stereo not given)	–	10µM	–	–	–	?
Cn1c(N2CCOCC2)c(/C=N/OC(=O)c2ccc(F)cc2)c2ccccc21	–	–	–	–	0.651µM	–
CCCn1c(-c2ccc(OC(F)F)cc2)nc2c1c(=O)[nH]c(=O)n2Cc1ccccc1	·	·	·	–	·	?
Cc1nc2nc(N)nn2c(C)c1CC(=O)NC(C)C	·	·	·	–	·	–
COCCCNC(=O)C1CCN(C(=O)c2cc3sccc3n2Cc2ccc(Cl)cc2)CC1	–	–	–	–	?	–
Cc1ccc(-c2ccccc2NC(=O)CCl)o1	–	?	–	–	·	?
CCCCCC1=CCC/C1=N\NC(=O)C(N)=O	·	·	·	–	·	–
COc1ccc(C(=O)Oc2ccc(C(C)(C)C)cc2)cc1Br	·	·	·	–	·	–
O=C(Nc1ccccn1)c1ccc(C2SCCCS2)cc1	·	·	·	–	·	–
Cc1ccc(-n2c(C)cc(/C=N/NC(=O)c3ccncc3)c2C)cc1	–	–	–	–	?	?
COc1ccc(NC(C)=O)cc1NC(C)C(=O)N(C)Cc1cccc(F)c1 (stereo not given)	·	·	·	–	·	–
COCCn1c(SCC(=O)/C=C2\N(C)c3ccccc3C2(C)C)nnc1-c1ccncc1	–	–	–	–	23.1µM	–
C[N+](C)(C)c1ccc(/C=N/N=C/c2ccccc2)cc1	·	·	·	–	·	11µM
COCC(=O)n1nc(NCc2ccc(Cl)cc2Cl)nc1NCc1ccc(Cl)cc1Cl	·	·	·	–	·	?
O=C(NC(=S)Nc1ccc(N2CCOCC2)c(Cl)c1)c1cncc(Br)c1	–	–	–	–	–	?
Cc1ccccc1CC1(CO)CCCN(C(=O)c2cc(Cl)ccc2F)C1 (stereo not given)	–	–	–	–	11.6µM	–
SMILES	A549 viability	Nrf2 ARE act	ERG Ets-DNA blk	LDHA block	Nrf2 inh	ALOX12 inh
CC(=O)c1cc(Cl)c(C)cc1O	·	·	·	–	·	?
N#CCc1ccc(NC(=O)CNc2ccccc2C(N)=O)cc1	·	·	·	–	·	?
COCCCn1cnnc1SCC(=O)c1c[nH]c2ccccc12	·	·	·	–	·	?
COC(=O)C1=C(C)N(Cc2ccc(Br)cc2)C(=S)NC1c1ccccc1 (stereo not given)	·	·	·	·	·	39.8µM
O=C(Nc1ccccc1)Nc1ccc(Cl)nc1Cl	?	–	–	–	?	3.16µM
COc1ccc2nc(Sc3c([N+](=O)[O-])nc(C)n3Cc3ccccc3)[nH]c2c1	?	?	–	–	13µM	–
Cc1ccc(/C=C2\SC(=S)N(CCCC(=O)Nc3ccccn3)C2=O)cc1	?	–	–	–	2.3µM	?
Cn1c(-c2cccc([N+](=O)[O-])c2)cnc1NCc1cccc([N+](=O)[O-])c1	–	–	–	–	–	?
COc1ccccc1N(C)S(=O)(=O)c1ccc(C(=O)Nc2cccc(Br)c2)cc1	–	–	–	–	16.4µM	–
COc1ccc(CCc2nnc(CCC(=O)N(C)Cc3ccnc4ccccc34)o2)cc1	?	–	–	–	21µM	–
O=C(N/N=C\c1ccc2c(c1)OCO2)c1ccco1	–	–	–	–	?	?
COc1cccc(C(=O)Nc2ccc(N3CCN(C(=O)c4cccs4)CC3)cc2)c1	?	–	–	–	21µM	?
CC1=CC(=O)N(c2cccc(C(F)(F)F)c2)C1c1ccc(Cl)cc1 (stereo not given)	?	–	–	–	23.1µM	–
O=C(/C=C/c1ccccc1)Nc1ccc(OCCc2ccccc2)cc1	·	·	·	–	·	?
O=C(C1=C(O)C(=O)N(c2nc3ccc(Cl)cc3s2)C1c1ccco1)c1ccco1 (stereo not given)	?	?	–	–	–	7.9µM!
CSc1ccc(C2NC(=S)NC3=C2CCc2ccccc23)cc1 (stereo not given)	·	·	·	–	·	?
O=C(CSC1CCCC1)NCCc1cccs1	·	·	·	–	·	–
CC(C)c1ccc(NC(=O)/C=C/c2cc3cc(Cl)ccc3o2)cc1	·	·	·	–	·	–
O=C(Cc1ccc(Cl)cc1Cl)Nc1ccncc1Cl	–	–	–	–	9.2µM	–
CCCCCn1nc(C(=O)N2CCCC(C(N)=O)C2)c2ccccc2c1=O (stereo not given)	·	·	·	–	·	?
O=C(O)Cc1ccc(S(=O)(=O)Cc2ccccc2)cc1	·	·	·	–	·	1µM
COc1ccc(/C(C)=C(\C#N)c2nc3ccccc3[nH]2)cc1	·	·	·	–	·	?
CCOc1ccc(Cc2n[nH]c(=S)n2N)cc1	–	–	–	–	–	?
N#Cc1c2n(c(=O)n(CC(O)COc3ccccc3F)c1=O)CCC2 (stereo not given)	·	·	·	–	·	–
Cc1ccccc1-n1nnnc1SCC(=O)c1ccc(Br)s1	·	·	·	–	·	25µM
CN1CCN(CC(=O)Nc2ccccc2Sc2ccccc2)CC1	–	–	–	-33	–	?
CCN(CC)C(=O)C1=C(C)N(Cc2ccc(OC)cc2)C(=O)C(CC(=O)NCCN2CCOCC2)C1 (stereo not given)	·	–	·	–	·	16µM
COc1ccc(CC(C(=O)Nc2ccc(OC)cc2)c2nn[nH]n2)cc1 (stereo not given)	–	–	–	–	–	4.5µM
